# Shown are actives, neighbours in structure and some others; about 1.5% of the full set was active somewhere.
# CRFBP-R2 block: antagonists of CRF-BP/CRF-R2 complex, primary screen, cell-based, HEK293, calcium dye fluorescence, uHTS; CRF-induced calcium fluorescence; inhibition, % at 11.8 µM; hit rate 0.59% among 350,000;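 active means inhibition of the ligand-induced calcium signal above about 50% at the single tested concentration, limit read from the data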
# CRFBP-R2 agonist: agonists of CRF-BP/CRF-R2 complex, primary screen, cell-based, HEK293, calcium dye fluorescence, uHTS; activation, % at 13.2 µM; hit rate 0.46% among 350,000; AID 588473, 2011; calcium dye fluorescence (FLIPR); percent of saturating CRF peptide response;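 active means activation of at least 50%, plus an integration ratio under a set limit after plate pattern correction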;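 further: plate controls were neutral control wells without compound for no effect and CRF at EC100 for full effect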
# Cardiac RTF inh: cardiac RTF calcium sensitivity inhibitors, primary screen, biochemical, IANBD-TnC fluorescence, EC70 calcium; Troponin I, cardiac muscle (Homo sapiens) + Troponin T, cardiac muscle (Homo sapiens) + …; IANBD-labeled cardiac RTF, Ca2+ fluorescence; inhibition, % at 7.15 µM; AID 493244, 2011; hit rate 0.12% among 340,000;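 active means inhibition above the mean inhibition of all tested compounds plus 3 SD, cut at about 17% in these data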;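 further: assay run at fixed EC70 calcium of 1.6 mM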
# IDE inh: human IDE inhibitors in live cells, primary screen, fluorescence polarization, HEK cells, FAbetaB substrate. Insulin-degrading enzyme (Homo sapiens), P14735. inhibition, % at 5.59 µM. hit rate 0.41% among 320,000. AID 434962, 2010. FAbetaB cleavage;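 active means percent inhibition above the average of all tested compounds plus 3 SD, set per screening campaign, cut at about 16% in these data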;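 further: IDE supplied by intact live HEK cells; FP after avidin binding of uncleaved biotin substrate so inhibition keeps polarization high; 0% = DMSO wells and 100% = 60 µM reference IDE inhibitor Ii1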
# Target sequence (P14735 whole entry, looked up): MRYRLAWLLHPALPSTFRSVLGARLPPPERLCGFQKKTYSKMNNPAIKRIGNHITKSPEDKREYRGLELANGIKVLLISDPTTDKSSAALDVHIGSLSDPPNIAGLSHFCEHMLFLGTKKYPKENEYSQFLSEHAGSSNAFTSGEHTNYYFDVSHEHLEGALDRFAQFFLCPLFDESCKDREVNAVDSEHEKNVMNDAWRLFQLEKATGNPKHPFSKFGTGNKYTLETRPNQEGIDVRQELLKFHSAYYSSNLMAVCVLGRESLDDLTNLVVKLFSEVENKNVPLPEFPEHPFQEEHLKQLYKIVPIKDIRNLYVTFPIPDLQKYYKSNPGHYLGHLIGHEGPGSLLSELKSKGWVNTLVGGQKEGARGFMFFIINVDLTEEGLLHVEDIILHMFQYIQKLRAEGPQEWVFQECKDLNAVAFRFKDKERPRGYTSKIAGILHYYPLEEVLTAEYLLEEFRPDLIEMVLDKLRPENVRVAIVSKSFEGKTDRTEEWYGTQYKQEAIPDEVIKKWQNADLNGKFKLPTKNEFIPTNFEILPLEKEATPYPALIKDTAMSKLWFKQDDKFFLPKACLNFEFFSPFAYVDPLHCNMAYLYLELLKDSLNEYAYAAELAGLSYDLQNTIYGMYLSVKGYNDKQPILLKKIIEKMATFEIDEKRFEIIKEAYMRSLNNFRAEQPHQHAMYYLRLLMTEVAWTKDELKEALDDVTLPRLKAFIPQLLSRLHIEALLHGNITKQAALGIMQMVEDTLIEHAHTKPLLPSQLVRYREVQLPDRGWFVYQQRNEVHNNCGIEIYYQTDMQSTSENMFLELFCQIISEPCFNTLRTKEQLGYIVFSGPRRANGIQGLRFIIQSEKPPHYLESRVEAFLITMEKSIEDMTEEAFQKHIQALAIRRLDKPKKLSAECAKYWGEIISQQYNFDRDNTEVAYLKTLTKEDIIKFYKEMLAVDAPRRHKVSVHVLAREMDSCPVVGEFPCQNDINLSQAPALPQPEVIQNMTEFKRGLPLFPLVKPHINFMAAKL
# IDE cell activ: human IDE activators in live cells, primary screen, fluorescence polarization, HEK cells, FAbeta-B substrate. activation, % at 5.96 µM. Insulin-degrading enzyme (Homo sapiens), P14735. AID 493087, 2011. FAbeta-B cleavage; 0% vehicle, 100% cell-free pure enzyme wells. hit rate 0.073% among 340,000;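 active means activation above the mean of all tested compounds plus 3 SD, set per screening campaign, cut at about 17% in these data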
# RTF Ca sens act: cardiac RTF calcium sensitivity activators, primary screen, biochemical, IANBD-TnC fluorescence, EC20 calcium | activation, % at 7.2 µM | Troponin I, cardiac muscle (Homo sapiens) + Troponin T, cardiac muscle (Homo sapiens) + … | hit rate 0.24% among 340,000 | AID 493008, 2010 | IANBD-labeled TnC RTF fluorescence at EC20 calcium; 0% EC20 calcium, 100% full calcium;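 active means activation above the mean over all tested compounds plus 3 SD, cut at about 30% in these data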;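 further: rise in fluorescence read as greater calcium sensitivity of cardiac thin filaments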
# The depositor's hits bear a star; / = not tested or not shown; ! = a repeat was not active.
SMILES,CRFBP-R2 block,CRFBP-R2 agonist,Cardiac RTF inh,IDE inh,IDE cell activ,RTF Ca sens act
O=C(NCc1ccco1)c1sc(=S)n2c1[nH]c(=O)c1ccccc12,27,55*,2,-1,4,-3
Cc1ccc(S(=O)(=O)/N=C(/Nc2ccc([N+](=O)[O-])cc2[N+](=O)[O-])c2ccccc2)cc1,67*,1,-9,0,3,-5
COc1cccc(/C=N/n2c(COc3ccccc3)n[nH]c2=S)c1,8,1,0,6,-2,-6
CCc1ccc(NC(=O)CSc2nnc(-c3ccccn3)n2C)cc1,4,-2,-4,15,-9,4
COC(=O)c1sc(NC(=S)NC(=O)c2ccc(F)cc2)nc1C,/,/,/,2,/,/
CC(NC(=O)C(=O)N1CCCCC1)C(c1cccs1)N1CCN(C)CC1 (stereo unspecified),-4,1,4,3,2,-9
COC(=O)c1cc(OC)c(OC)cc1NC(=O)c1ccco1,76*,1,-6,-2,4,4
CCOC(=O)N1CCc2c(sc(NC(=O)c3ccc(S(=O)(=O)N4CCCC4)cc3)c2C#N)C1,0,2,-6,2,-1,8
O=c1c2[nH]c3ccccc3c2ncn1CCC1=CCCCC1,-9,-1,-6,-5,1,1
CCCN1C=CC(=C/C=C(\C#N)C(=O)OCC)C=C1,/,/,/,101*,/,/
Cc1ccc(-n2nnnc2SCc2nnc(-c3ccccc3Br)o2)c(C)c1,87*,-1,1,0,-2,1
COC(=O)c1c(NC(=O)CSc2ncn[nH]2)sc(C)c1C,/,/,-4,1,1,4
CCCCOc1ccc(S(=O)(=O)N2CCN(c3ccc(N4CCN(CC)CC4)nn3)CC2)cc1,7,-2,-15,4,0,-9
CC(C)CC(NC(=O)C(NC(=O)C1CCC(=O)N1C(=O)OCc1ccccc1)C(C)C)C(=O)N1CCCC1C(N)=O (stereo unspecified),10,1,-2,1,-1,-4
COc1ccc(-n2c(O)c(/C=C3\C=Nc4ccccc43)c(=O)[nH]c2=O)cc1,-56,76*,-2,/,-2,-1
CC12CC3CC(C)(C1)CC(C(=O)NNC(=O)c1ccncc1)(C3)C2,66*,0,0,-1,-2,0
N#CCCN(C(=O)Nc1ccccc1)C1CCCCC1,9,1,1,/,3,-4
CCN1C(=O)/C(=C\C=C2/C=CC=CN2CC)SC1=S,11,-3,-14,4,-9,17
C=CCOc1ccc(C2C(C(=O)c3ccco3)=C(O)C(=O)N2c2nnc(C)s2)cc1 (stereo unspecified),83*,7,-7,1,-5,4
NS(=O)(=O)c1ccc(CNC(=O)C2(c3ccc(Cl)cc3)CC2)cc1,-7,1,-6,-1,6,0
CCOP(=O)(OCC)C(Nc1cccc([N+](=O)[O-])c1)c1ccccc1 (stereo unspecified),84*,0,3,-2,3,-1
COc1ccc(C2=CC(c3ccco3)n3ncnc3N2)cc1 (stereo unspecified),-144,170*,-98,/,-29,83*
Cc1ccc(Oc2ccc(C(=O)NCc3ccncc3)cc2)cc1,79*,2,-16,/,4,-3
O=C(CCCc1ccccn1)c1cccc2ccccc12,-2,0,-3,/,2,-10
COC(=O)c1[nH]nc(-c2ccccc2)c1-c1ccccc1,-11,2,-8,6,4,1
SMILES,CRFBP-R2 block,CRFBP-R2 agonist,Cardiac RTF inh,IDE inh,IDE cell activ,RTF Ca sens act
CC(C)CC(NC(=O)c1ccccc1)C(=O)N/N=C/c1ccco1 (stereo unspecified),-128,178*,-3,2,2,1
O=c1[nH]c2cc3c(cc2cc1C(c1nnnn1C1CCCC1)N1CCCc2ccccc21)OCCO3 (stereo unspecified),-72,57*,-6,/,3,3
COc1cccc(SCc2noc(C(=O)NCC3CC3)c2C(=O)NCC2CC2)c1,-3,1,-23,4,-1,-1
CCOC(=O)C1=C(C)NC(SCC(=O)OC)=C(C#N)C1c1ccc(C(=O)OC)cc1 (stereo unspecified),55*!,-1,-7,4,-1,2
CCc1cc(Cn2nc(C(=O)O)cc2-c2ccccc2)on1,9,-2,-4,1,19*,-6
Cc1ccc(NC(=O)C2C3C=CC4(CN(Cc5cccnc5)C(=O)C24)O3)cc1 (stereo unspecified),-5,-3,-9,8,18*,-4
CC(=O)O[C@H]1CC[C@]2(C)[C@H]3CC=C4[C@@H]5[C@@H](C)[C@H](C)CC[C@]5(C(=O)O)CC[C@@]4(C)[C@]3(C)CC[C@H]2C1(C)C,/,/,/,7,/,/
C/C(=N/NC(=O)c1sc(=S)n(C)c1C)c1ccccc1,-2,1,-47,3,-3,1
Cc1ccc(S(=O)(=O)N2CCCCC2)cc1C(=O)N(CCc1ccccc1)Cc1ccccc1,67*,4,-8,2,2,-7
O=C(NNC(=S)NC(=O)c1ccc(Br)cc1)c1ccc([N+](=O)[O-])cc1,-9,95*,-4,-3,-6,5
N#Cc1c2nc3ccccc3nc2n2cc(NC(=O)c3ccc(F)cc3)ccc12,-83,55*,-17,/,0,10
COC1(OC)C=CC(=O)C=C1NC(=O)c1ccccc1OC(C)=O,104*,0,-2,0,-2,8
O=C(NC(=O)c1ccccc1O)c1ccc(C(F)(F)F)cc1,52*,55*,/,5,/,/
CNC(=O)c1c(NC(=O)c2ccc(S(=O)(=O)N(C)c3ccccc3)cc2)sc2c1CCN(C(C)C)C2,-122,160*,/,16,/,/
CN(C)CCNC(=O)C(=O)c1c(-c2ccccc2)cc2ccccn12,65*,-3,-5,-6,-5,0
CC(=O)OCC(=O)C1(O)CCC2C3CCC4=CC(=O)CCC4(C)C3(F)C(O)CC21C (stereo unspecified),17,-4,5,/,-3,-1
CC(Sc1nnnn1-c1ccccc1)C(=O)Nc1ccccc1-c1ccccc1 (stereo unspecified),54*,0,3,-1,1,3
O=c1c2cc(Cl)ccc2nc(-c2ccc(Cl)c(Cl)c2)n1O,-51,135*,-2,-2,10,0

# Assay outcomes as filed in PubChem BioAssay.
